From PubChem BioAssay
Pf growth 48h – Primary qHTS for delayed death inhibitors of the malarial parasite plastid, 48 hour incubation. P. falciparum luciferase growth in erythrocytes, 48 h. 310,000 compounds, 5.9% hits. Potency, µM (top dose mostly 28.7 µM), for the others: top-dose activity change, negative = inhibition, most hits filed as inhibitors; note: potency is the fitted concentration of half-maximal effect; % is set by controls: 0 for no effect and ±100 for the full control effect
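Parasite viability was followed by luminescence of a genomically integrated firefly luciferase. Cultures held 0.1% parasitemia at 2% hematocrit (final), incubated under 5% CO2 at 37 C.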
MARV entry inh – qHTS for inhibitors of binding or entry into cells for Marburg Virus; Potency, µM (top dose mostly 37.8 µM), without a hit: at the highest dose activity change, negative = inhibition, hits mostly inhibitors; AID 540276, 2011; Marburg virus pseudotyped entry inhibition, cell reporter; 300,000 compounds, 1.8% hits; calls by dose curve; tested in HEK293 cells; note: potency is the fitted concentration of half-maximal effect; % is set by controls: 0 for no effect and ±100 for the full control effect
Cycloheximide cs – Cycloheximide Counterscreen for Small Molecule Inhibitors of Shiga Toxin. cell reporter, cycloheximide protein synthesis inhibition counterscreen. max response, %. 300,000 compounds, 12% hits. AID 2314, 2010; in the data active = max response mostly above about 13%, no sharp cut-off; inactive = mostly below about 14%; note: read at 38.3 µM for the half of the compounds with a filed dose; 0% is about no effect
Pf growth 96h – Primary qHTS for delayed death inhibitors of the malarial parasite plastid, 96 hour incubation. AID 504834, 2011. Potency, µM (titrated, usually from 28.7 µM), for the others: at the highest dose activity change, negative = inhibition, usual class: inhibitors. 320,000 compounds, 6.9% hits. P. falciparum luciferase reporter growth, 96 h; note: potency is the fitted concentration of half-maximal effect; % is set by controls: 0 for no effect and ±100 for the full control effect
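Delayed-death screen, second-generation endpoint: infected erythrocytes, 2% hematocrit, 0.05% parasitemia final; 96 hours at 37 C, 5% CO2; luciferase detection reagent; luminescence decrease equals reduced growth.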
Shiga toxin inh – A qHTS for Small Molecule Inhibitors of Shiga Toxin; Vero cells, Shiga toxin protein synthesis inhibition reporter; 290,000 compounds, 9.2% hits; inhibition, % at 38.7 µM; AID 2315, 2010; in the data active = inhibition mostly above about 28%, no sharp cut-off; inactive = mostly below about 43%; note: 0% is about no effect
LASV entry inh – qHTS for Inhibitors of binding or entry into cells for Lassa Virus; Lassa virus pseudotype entry inhibition, cell reporter; Potency, µM (highest dose often 37.9 µM), for inactives: top-dose activity change, negative = inhibition, hits mostly inhibitors; 300,000 compounds, 1.2% hits; calls by dose curve; tested in HEK293 cells; note: potency is the fitted concentration of half-maximal effect; % is set by controls: 0 for no effect and ±100 for the full control effect; nearly all actives have a fitted effect of over 50% in size
Starred values were filed as active, the others as inactive; [ ] = another dose, or the depositor's remark. Rows were chosen to be rich in hits. Some 19% of all compounds tested hit in one or more screens of this group. Unless noted, calls come from the whole dose curve; as a rule, active = well fitted inhibition curve with a large enough effect; inconclusive = small, poorly fitted or top-dose-only effect, or another doubt; inactive = no such curve, though single readings can be large or run the other way.

`O=C(NCc1cccs1)c1ccc2ccccc2n1` gave Pf growth 48h 29%, MARV entry inh 5%, Cycloheximide cs 32*, Pf growth 96h 14%, Shiga toxin inh 73 and LASV entry inh 6.5µM*.
CCOC(=O)C1CCN(C(=O)COc2ccc(S(=O)(=O)N3CCCC3)cc2C)CC1 was read as Pf growth 48h -21%, MARV entry inh -14%, Cycloheximide cs -1, Pf growth 96h 3.3µM*, Shiga toxin inh -11 and LASV entry inh -7%[46.1 µM].
O=[N+]([O-])c1ccc(N2CCOCC2)c([N+](=O)[O-])c1 was read as MARV entry inh 1%[46.1 µM] and LASV entry inh 15%[46.1 µM].
Screening O=C(C1=NN[C@@H]2C(=O)N(c3cccc(C(F)(F)F)c3)C(=O)[C@H]12)c1cnccn1 returned Pf growth 48h 1%, MARV entry inh 11%, Cycloheximide cs 1, Pf growth 96h 16%, Shiga toxin inh -10 and LASV entry inh 16%.
Screening CC(=O)c1cccc(NC(=O)NN2CCN(C)CC2)c1 returned Pf growth 48h 7%, Cycloheximide cs -2, Pf growth 96h 6% and Shiga toxin inh -13.
`O=C1CSC(c2ccccn2)N1c1ccc(C(F)(F)F)cc1` (stereo unspecified) gave Pf growth 48h 2.9µM*, Cycloheximide cs -5, Pf growth 96h inconclusive and Shiga toxin inh 10.
For Cc1cc2nc(-c3ccc(SCc4ccccc4C#N)nc3)[nH]c2cc1C the results were Pf growth 48h 0%, MARV entry inh inconclusive, Cycloheximide cs 34*, Pf growth 96h 0%, Shiga toxin inh 46* and LASV entry inh inconclusive.
CCOc1ccc(CCNC(=O)c2cc3cc4cc(OC)ccc4nc3s2)cc1OCC was read as MARV entry inh -25%[46.1 µM] and LASV entry inh 2%[46.1 µM].
CCC(=O)Nc1cc(C(=O)OCc2ccc(C(=O)Oc3ccccc3)cc2)ccc1C was read as Pf growth 48h 66%, MARV entry inh inconclusive, Cycloheximide cs -1, Pf growth 96h 0%, Shiga toxin inh -4 and LASV entry inh 8%.
Screening COc1ccc(CNC(=O)c2sc3nc4n(c(=O)c3c2C)CCCCC4)cc1 returned LASV entry inh -20%[46.1 µM].
`CCOc1cc(/C=N/Nc2nc(C)cc(=O)[nH]2)ccc1O` gave Pf growth 48h inconclusive, MARV entry inh inconclusive, Cycloheximide cs -2, Pf growth 96h 7%, Shiga toxin inh -6 and LASV entry inh 13%[46.1 µM].
COc1ccccc1CN1CCC(CNS(=O)(=O)c2cc(-c3onc(C)c3C)ccc2OC)CC1 was read as Pf growth 48h 12µM*, Cycloheximide cs -5, Pf growth 96h inconclusive, Shiga toxin inh -7 and LASV entry inh -1%[46.1 µM].
CC1(C)Oc2ccc3ccc(=O)oc3c2-c2cn[nH]c21 was read as Pf growth 48h inconclusive, MARV entry inh -17%, Cycloheximide cs -4, Pf growth 96h 9.3µM*, Shiga toxin inh -10 and LASV entry inh inconclusive.
Screening Cn1c(=O)c2c(nc(N/N=C/c3c(O)n(C4CCCCC4)c(=S)[nH]c3=O)n2C)n(C)c1=O returned Pf growth 48h inconclusive, MARV entry inh 10%, Cycloheximide cs -3, Pf growth 96h inconclusive, Shiga toxin inh -7 and LASV entry inh 5%.
CC(=O)N1CCc2ccc([N+](=O)[O-])cc21 was read as MARV entry inh -2%[46.1 µM] and LASV entry inh 2%[46.1 µM].
